Only a selection was taken, and hits are over-represented in it overall.
Pf Dd2 inh = Plasmodium falciparum Dd2 growth inhibition; P. falciparum Dd2 growth, SYBR Green, 72 h; Potency, µM (top dose mostly 28.9 µM), without a hit: top-dose activity, negative = inhibition, hits mostly inhibitors; AID 1347417; hit rate 4.3% among 120,000; active means well fitted inhibition curve with a large enough effect;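 further: plate controls were DMSO vehicle for no effect and reference drug for full effect; nearly all actives have a fitted effect of over 65% in size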
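Infected erythrocytes (Dd2, 0.3% parasitemia, 2.5% hematocrit final) are added to compound in RPMI-1640/Albumax II medium, grown 72 h at 37C in low oxygen, then lysed with saponin/Triton-X containing SYBR Green and read by fluorescence.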
* = called active by the depositor; i = inactive; [ ] = dose if it differs, or a comment. Potency means the concentration at half of the fitted maximal effect.

SMILES	Pf Dd2 inh
O=C(NCC1CCN(Cc2cccc(Cl)c2)CC1)c1cc2ccc3cccnc3c2[nH]1	7.9µM*
COc1ccc(CN[C@@H]2CCC[C@@H](C(=O)N3CCN(C)CC3)CC(=O)N(C)C2)cc1	16%[44.1 µM]
COc1ccc(-c2noc([C@@H]3CCCN3C3CCCCC3)n2)cn1	i
COc1ccc(CNC(=O)c2cc3n(n2)CC(c2ccc4c(c2)OCO4)OC3)cc1OC (stereo not drawn)	-23%
COc1cc(Cl)ccc1C(=O)N1CCC2(CC1)CC(O)CCO2 (stereo not drawn)	-11%
O=C(c1cccnc1OC1CCN(S(=O)(=O)Cc2ccccc2)C1)N1CCOCC1 (stereo not drawn)	-21%
CCN(CC)c1ccc(-n2nc3cc(C)c(NC(=O)c4ccccc4F)cc3n2)cc1	1.4µM*
CN(C)c1ccc(-c2nnc([C@H]3CCN(Cc4ccccc4F)C3)o2)cc1	-7%[44.1 µM]
CC(C)c1ccc(NC(=O)Cn2c(=O)n(CCc3ccccc3)c(=O)c3ccccc32)cc1	14%
Cc1noc(C)c1CC(=O)N[C@@H]1CN(c2ccccn2)C[C@H]1CN(C)C	5%
COc1ccccc1C(=O)NCc1ccc2c(c1)CCN2C(=O)c1cccc(C)c1	i
O=C(c1cccc2[nH]ccc12)N1CC(Oc2cccc(-c3nc(-c4ccccc4)no3)c2)C1	i[5.79 µM]
COc1cccc(CNC(=O)CC2CCOCC2)c1OC	25%
O=C1NCCCCCN(Cc2ccc(F)cc2F)[C@H]2CCC[C@@H]12	i
COCCn1c(C)nnc1-c1cc(-c2cccc(O)c2)ccn1	i
O=C(O)c1ccc(CN2CC[C@@H](c3ccc4c(c3)OCO4)[C@H](O)C2)cc1	-13%
CNC(=O)c1ccc2c(c1)n(Cc1ccc(OC)cc1)c(=O)c1ccnn12	-20%
O=C1NC2(CCN(C(=O)c3ccc(C(F)(F)F)cc3)C2)Oc2ccccc21 (stereo not drawn)	i
O=C(C1c2ccccc2C(=O)N(Cc2ccccc2)C12CCCC2)N1CCCC1 (stereo not drawn)	-7%
CN1C[C@H](O)C[C@H]1c1nnc2n1CCN(C(=O)CN1CCCCCC1)CC2	19%
CCC(=O)Nc1ccc(C2(C(=O)N3CCN(c4ccccc4)CC3)CCC2)cc1	-20%
COCCOc1ccc2c(n1)CCN(C(=O)C1(c3ccc(OC)cc3)CC1)C2	7.1µM*
O=C(O)[C@H]1C[C@H](C(=O)NCc2ccccn2)CN(Cc2ccccc2)C1	-6%
O=C1CC(c2ccccc2)N(Cc2ccncc2)CCCN(CC2CCCCC2)CCN1 (stereo not drawn)	3.2µM*
COc1ccc(S(=O)(=O)N2Cc3ccccc3CC2C(=O)Nc2cc(Cl)ccc2Cl)cc1 (stereo not drawn)	10µM*
SMILES	Pf Dd2 inh
CCOC(=O)N1CCc2c(sc(NCc3cccc(F)c3)c2C(=O)Nc2ccc(OC)cc2)C1	7.9µM*
Cc1ccc(C)c(-c2cc3c(=O)n(CCNC(=O)c4ccc5ccccc5n4)ccn3n2)c1	i
Cc1ccc(C(=O)N2CC[C@@H]3CN(S(C)(=O)=O)[C@@H]3C2)c(=O)[nH]1	19%
CCc1cc(C(=O)Nc2cnn(Cc3ccccc3C)c2)no1	0%
CC(=O)N1CCCN(C(=O)c2cnc3c(c2)N(C(=O)CCc2ccccc2)CCC3)CC1	i
Cn1nccc1C(=O)N1CCc2ccc(NC(=O)C3(c4ccccc4)CC3)cc2C1	-6%
O=C(c1ccc(C(F)(F)F)cc1)N1CCCC(c2nn(-c3ccccc3)c(=O)[nH]2)C1 (stereo not drawn)	-14%
O=C(c1ccc(Cl)nc1)N1CCC(c2nn(-c3ccccc3)c(=O)[nH]2)CC1	-19%
Cc1ccc(NC(=O)c2c(C)nc3sc(C(=O)Nc4ccc(F)cc4)c(N)c3c2-c2ccc(C)o2)c(C)c1	3.5µM*
COc1ccc(C[C@H](NC(=O)C2=C[C@@H](NC(=O)CC3(CC(=O)O)CCCC3)[C@@H](O)[C@H](O)C2)C(N)=O)cc1	14%
CC1Oc2ccc(NC(=O)Cc3ccccc3)cc2CN(Cc2ccc(Cl)cc2)C1=O (stereo not drawn)	i
O=C(CC1N=C2c3ccccc3N=C(SCc3ccc(Cl)cc3)N2C1=O)NCc1cccs1 (stereo not drawn)	92%
Cc1ccc(-n2cc(CN(C)C(C)C(=O)N(C)C)c(-c3cccc(C)c3)n2)cc1 (stereo not drawn)	4µM*
CCN(CC)c1cc(CCC(=O)N(C)CCc2ccncc2)ccn1	-14%
CCOc1ccc2c(n1)CCN(C(=O)c1ccccn1)C2	38%

Bioassay records (PubChem BioAssay)
